From PubChem BioAssay (NCI)
This is part of a sample that, as a whole, favours compounds with a hit. Of some 79,000 tested, about 15% had one in any assay. A number with no mark means an inactive call. The source made the active and inactive calls. Rule as the data show it: active = growth inhibition above about 70%; inactive = the rest. Where a SMILES comes first, the peptide text is derived from it. [ ]: non-standard residue; d: D form. The star is where a group is joined. ξ: configuration not given here. Cbz = O=C(OCc1ccccc1)*; ξNva = CCCC(N)C(=O)O

What was measured:
[1] = NCI Yeast Anticancer Drug Screen. Data for the rad50 strain (AID 155);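 also: 0% = growth of vehicle-only cultures of the same strain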; details: S. cerevisiae rad50 strain growth inhibition; at 50.0 µM; active compounds read high
In short: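 Vehicle-treated cultures provide the reference for the growth inhibition reported for compound-exposed, repair-deficient yeast.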

[2] = NCI Yeast Anticancer Drug Screen. Data for the mec2-1 strain (AID 157); details: S. cerevisiae mec2-1 strain, at 50.0 µM, active compounds read high
In short: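 mec2-1 yeast strain, carrying an alteration in DNA damage repair or cell cycle control, was exposed to compounds; growth inhibition was measured relative to vehicle-treated controls.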

[3] = NCI Yeast Anticancer Drug Screen. Data for the sgs1 mgt1 strain (AID 161);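 also: 0% = growth of cultures given vehicle only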; details: S. cerevisiae sgs1 mgt1 strain, at 50.0 µM, active compounds read high
In short: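 Compounds are added to genetically altered yeast, and growth is compared with cultures given vehicle alone to give percent inhibition.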

[4] = NCI Yeast Anticancer Drug Screen. Data for the cln2 rad14 strain (AID 165);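 also: 0% = growth equal to vehicle treated cultures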; details: S. cerevisiae cln2 rad14 strain, at 50.0 µM, active compounds read high
In short: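 Yeast carrying cln2 and rad14 alterations (cell cycle control and DNA damage repair) were exposed to compounds. Growth inhibition was measured against vehicle-treated controls.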

[5] = NCI Yeast Anticancer Drug Screen. Data for the bub3 strain (AID 167); details: S. cerevisiae bub3 mutant strain, at 50.0 µM, active compounds read high
In short: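 Mutant yeast screening strain plus compound; vehicle-treated cultures serve as the 0% inhibition reference.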

[6] = NCI Yeast Anticancer Drug Screen. Data for the mlh1 rad18 strain (AID 175); details: S. cerevisiae mlh1 rad18 strain growth inhibition; at 50.0 µM; active compounds read high
In short: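 Growth inhibition of the yeast strain was measured after compound exposure and expressed relative to vehicle-treated controls. The strain carries defined defects in DNA damage repair.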

Structure (SMILES)	growth inhibition [1]	growth inhibition [2]	growth inhibition [3]	growth inhibition [4]	growth inhibition [5]	growth inhibition [6]
CNC(=O)c1ccccc1CC(O)c1ccccc1 (configuration not stated)	-7.95%	0.65%	4.75%	6.75%	0.9%	8.95%
CC(C)Cc1cccc(C(C)C)c1NC(=O)CCC(=O)N/N=C1\C(=N/NC(=O)CCC(=O)Nc2c(C(C)C)cccc2C(C)C)C(c2ccc3c(c2)OCO3)Oc2ccccc21 (configuration not stated)	5.2%	-21.6%	-5%	-2.7%	6.75%	11.2%
O=C1CNC(=O)N1c1ccccc1	7.35%	5.75%	4.4%	-9.2%	5.65%	3.8%
COc1ccc(/C=C/C(=O)N(C)C)cc1	3.1%	5.65%	-0.15%	12.4%	-2.5%	-3.05%
CC(=O)/C=C\c1ccc(-c2ccccc2)cc1	2.65%	-36.2%	-3.6%	-0.6%	-18.9%	-22.7%
Cc1ccccc1C(c1ccccc1)C(CO)CO (configuration not stated)	-1%	0.15%	2.9%	-64.3%	-5.4%	-17.4%
Cc1nnc(Nc2ccc(Cl)c(Cl)c2)s1	-6.95%	-20%	26.8%	12.3%	11.3%	4.75%
CC1CC(NN(C)C)C2(C(N)=O)C(N)=NC(=O)C12C#N (configuration not stated)	5.45%	9.15%	-23.9%	3.8%	-24.7%	-46.1%
NC(=O)C1C2C=CC(O2)C1C(=O)O (configuration not stated)	-26.6%	-12.9%	-10.3%	-23.6%	-1.9%	5.4%
Brc1cc(Br)c(Br)cc1Br	6.1%	5.7%	8.6%	13.8%	-3.65%	12.3%
Nc1ccccc1SC1CC(=O)N(c2ccc(Oc3ccc(Cl)cc3)cc2)C1=O (configuration not stated)	25.6%	12.2%	13.8%	-12.2%	-0.15%	2.55%
c1ccc(C[n+]2cccc3ccccc32)cc1	1.75%	-29.6%	-7.1%	6.25%	-1.95%	-12.2%
C=C(C)C1CCC2(CO)C(O)CC3(C)C(CCC4C5(C)CCC(O)C(C)(C)C5CCC43C)C12 (configuration not stated)	14.5%	7.45%	-8.75%	2.95%	15.6%	-6.6%
O=C(OCN1C(=O)C2C3C=CC(C2C1=O)C1C2C(=O)N(COC(=O)C4CCCN4)C(=O)C2C31)C1CCCN1 (configuration not stated)	5%	-15.6%	-36.6%	2.95%	-42.8%	-10.1%
NNC(=O)CC(O)C(=O)NN (configuration not stated)	-4.7%	-0.8%	-1.85%	11.4%	-1.75%	4.75%
CN(C)C1C(CO)OC(n2cnc3c(N)ncnc32)C1O (configuration not stated)	21.2%	12.8%	-19.4%	22%	-11.8%	-82.2%
COC(=O)CCC(C)C1CCC2C3CCC4CC5CCC4(C)C3(O5)C(Br)C(Br)C12C (configuration not stated)	-11.8%	-48.1%	-32.5%	-33%	-25.5%	-4.8%
CC(Oc1ccc2c(-c3ccc(Cl)cc3)cc(=O)oc2c1)C(=O)O (configuration not stated)	-15.9%	-4.15%	13.6%	19.1%	-7.15%	32.9%
C[Si](C)(COC(N)=O)Cc1ccccc1	-28.1%	-12.6%	-15.5%	-1.2%	-10.6%	-32%
Cn1cc(-c2ccccc2)cc1-c1ccccc1	-11.4%	6.6%	-4.5%	4.9%	-14.9%	9.75%
O=C(CSc1nnc(-c2ccccc2NC(=O)C(F)(F)F)c(=O)[nH]1)NC(=O)Nc1ccccc1	31.7%	-28.8%	11.7%	16.3%	-8.35%	23.9%

Structure (SMILES)	growth inhibition [1]	growth inhibition [2]	growth inhibition [3]	growth inhibition [4]	growth inhibition [5]	growth inhibition [6]
COc1cccc(-c2cc(=O)c3cc(N4CCCC4)ccc3[nH]2)c1	-26.3%	-15.2%	-19.9%	8.6%	-21.6%	-19.1%
Cc1ccc(S(=O)[O-])cc1.Cc1ccc(S(=O)[O-])cc1.[Zn+2]	26.9%	1.05%	16%	14.8%	-1.95%	0.4%
O=c1nc(OCCO)c([N+](=O)[O-])c(C(Cl)(Cl)Cl)[nH]1	61.4%	89.5% (active)	81.7% (active)	36.4%	80.5% (active)	92.3% (active)
CCOC(=O)CCC(NC(=O)c1ccc(Nc2nc3ccccc3nc2C(=O)OCC)cc1)C(=O)OCC (configuration not stated)	11.8%	2.55%	9.1%	15.4%	25.8%	19.1%
CC(=O)OCC1OC(OC(C)=O)C(N)C(OC(C)=O)C1OC(C)=O (configuration not stated)	2.15%	11.8%	11.9%	9.05%	-15.9%	19.4%
COc1ccc(OC)c(NC(=O)CCC/C(CC(=O)c2ccc(O)c(OC)c2)=N\Nc2ccc([N+](=O)[O-])cc2)c1	-25.8%	-0.7%	-38.5%	23.1%	-6%	-25.6%
CCCC(NC(=O)OCc1ccccc1)C(=O)NCC(=O)O (configuration not stated) (Cbz-[ξNva]-Gly-OH)	24.6%	7.2%	6.05%	23.4%	8.7%	8.55%
CCc1ccc(NS(=O)(=O)c2ccc3ccccc3c2)cc1	96% (active)	97.5% (active)	96.9% (active)	94.6% (active)	96.5% (active)	96.4% (active)
CC(C)Nc1ncnc2c1cnn2-c1ccccc1	-5.9%	-17.1%	0.65%	-57.7%	13.5%	-11.3%
CC(Sc1ncnc2[nH]ncc12)C(N)=O (configuration not stated)	-22.5%	-16.4%	-18.4%	-6.6%	5%	0.95%
O=C1c2ccccc2C(=O)N1Cc1ccc(CN2C(=O)c3ccccc3C2=O)cc1	-9%	-3.75%	-16%	-12.2%	-1.55%	-11.1%
O=C1CSC(c2ccccc2)N1O (configuration not stated)	-11.4%	-5%	-22%	-51.5%	-7.5%	-7.7%
Fc1ccc(C(=C(c2ccc(F)cc2)c2ccc(F)cc2)c2ccc(F)cc2)cc1	45.5%	-15.2%	36.9%	9.55%	0.1%	7%
Cn1nc2c(c1-c1ccncc1)CCc1ccccc1-2	3.9%	65.3%	36%	-3.55%	66.1%	24.6%
Cc1cccc(NC(=O)/C=C/c2ccccc2)n1	6.15%	-26.5%	-4.3%	-81.3%	9.15%	-22.4%
C1C[O][Ge]2([O]1)[O]CC[O]2	-24.9%	-4.95%	-16.2%	17.1%	-13.2%	-5.95%
N#CC1CC2c3ccccc3C1([N+](=O)[O-])c1ccccc12 (configuration not stated)	54.5%	26.9%	12.8%	43%	45%	70.7% (active)
Cc1ccc(NC(=O)Oc2ccc(C#N)cc2)cc1Cl	9.45%	5.85%	21.1%	17.8%	29.8%	27.1%
CC1OCC2CC3(O1)OC3C(COCC1OC3COC(C)OC4(C3)OC14)O2 (configuration not stated)	-7.05%	-25.3%	-3.45%	-44.5%	-3.15%	-14.9%
Cc1cn(C2CC(O)C(COC(=O)C(C)(C)C)O2)c(=O)[nH]c1=O (configuration not stated)	16.9%	-0.35%	3.85%	-0.1%	-18.5%	-47.5%
O=C(O)c1ccc(OCCOc2ccccc2)c(Cl)c1	31%	74.8% (active)	61.3%	40.2%	63.6%	61%
